# In PubChem BioAssay AID504374 (National Center for Advancing Translational Sciences (NCATS), 2011):
# Among all 1,500 compounds or so, about 100 (6.7%) were called active. Roughly 7% stayed inconclusive and do not appear here. This is one part of a sample in which actives are shown more often than they occur. Unmarked numbers belong to inactive results. Calls come from the whole dose curve; as a rule, active = well fitted inhibition curve with a large enough effect; inconclusive = small, poorly fitted or top-dose-only effect, or effect the other way; inactive = flat fitted curve, though single readings scatter.
# Biological target: Runt-related transcription factor 1 (Homo sapiens) + Core-binding factor subunit beta (Homo sapiens) (UniProt Q01196+Q13951)
# Test: qHTS Assay for Compounds Blocking the Interaction Between CBF-beta and RUNX1 for the Treatment of Acute Myeloid Leukemia: Hit Validation; note: nearly all actives have a fitted effect of over 60% in size
# Details: AlphaScreen CBFb-His/RUNX1-biotin binding; series mostly up to 59.8 µM; activity, negative = inhibition: at the top concentration
# How it was run: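 Compounds were added to a premixed CBF-beta-His/RUNX1-biotin complex (30 nM each, 20 min) for 15 min. Nickel and streptavidin AlphaScreen beads followed for 90 min at room temperature, with emission at 440 nm […].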
# % is set by controls: 0 for no effect and ±100 for the full control effect; potency is the fitted concentration of half-maximal effect.
# Chain of Runt-related transcription factor 1 (Homo sapiens) + Core-binding factor subunit beta (Homo sapiens) (Q01196 whole entry, looked up): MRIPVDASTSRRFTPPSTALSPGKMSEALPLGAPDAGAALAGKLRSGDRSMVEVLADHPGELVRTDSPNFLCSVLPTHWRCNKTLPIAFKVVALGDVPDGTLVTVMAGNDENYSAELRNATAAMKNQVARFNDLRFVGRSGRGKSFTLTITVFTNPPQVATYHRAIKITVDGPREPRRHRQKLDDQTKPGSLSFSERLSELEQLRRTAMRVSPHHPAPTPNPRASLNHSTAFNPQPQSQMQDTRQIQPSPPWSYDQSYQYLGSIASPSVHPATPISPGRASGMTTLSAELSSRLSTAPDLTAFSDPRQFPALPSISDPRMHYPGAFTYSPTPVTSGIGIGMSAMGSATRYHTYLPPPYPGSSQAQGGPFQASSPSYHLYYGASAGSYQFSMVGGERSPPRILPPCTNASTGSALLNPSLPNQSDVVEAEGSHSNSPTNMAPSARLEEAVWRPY
# Chain of Runt-related transcription factor 1 (Homo sapiens) + Core-binding factor subunit beta (Homo sapiens) (Q13951 whole entry, looked up): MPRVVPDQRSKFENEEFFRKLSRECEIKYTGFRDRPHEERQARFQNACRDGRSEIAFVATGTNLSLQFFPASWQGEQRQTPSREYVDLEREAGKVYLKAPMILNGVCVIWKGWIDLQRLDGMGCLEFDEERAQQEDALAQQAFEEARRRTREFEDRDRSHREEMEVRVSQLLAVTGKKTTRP
Structure (SMILES),"activity, negative = inhibition",Potency
Cc1ccc2[nH]cc(CCNC(=O)/C=C/c3ccco3)c2c1,-14.3%,–
CCOC(=O)c1cnc2c(C(=O)OCC)cnn2c1N,-0.993%,–
O=C1OCC2OC(O)C(O)C(O)C2OC(=O)c2cc(O)c(O)c(O)c2-c2c(O)c(O)c3oc(=O)c4c(c(O)c(O)c5oc(=O)c2c3c54)-c2c1cc(O)c(O)c2O (stereo unspecified),–,0.224 µM (active)
CCc1ccccc1NC(=S)N(CCN(C)C)C(C)c1ccccn1 (stereo unspecified),–,6.12 µM (active)
Cc1ccc(C)c(NC(=S)N(CCN(C)C)C(C)c2ccccn2)c1 (stereo unspecified),–,4.86 µM (active)
C[N+](C)(C)CCCN(Cc1ccc2c(c1)OCO2)C(=O)NC1CCCCC1,-8.77%,–
O=c1[nH]nc(N/N=C/c2ccc(Cl)cc2Cl)c(=O)[nH]1,-5.54%,–
COC(=O)C(=Cc1ccccc1[N+](=O)[O-])C(=O)OC,-2.17%,–
Cc1cccc(CC(=O)c2c[nH]c3ccccc23)c1,-8.61%,–
COc1cc(C2C(C#N)=C(N)OC3=C2C(=O)CC(C)(C)C3)ccc1OCCN1CCOCC1 (stereo unspecified),-3.79%,–
Oc1ccccc1/C=N/Nc1ncc(Br)cn1,–,3.55 µM (active)
Oc1ccc(NC(=S)Nc2ccccc2)cc1,-3.44%,–
NC(=O)c1cccnc1Oc1ccc(Cl)cc1,-13%,–
C=C(C)C(=O)Nc1cccnc1Oc1ccc(F)cc1F,-0.381%,–
COC(=O)[C@H](C)NC(=O)NCc1ccccc1,-3.2%,–
O=C(O)c1nccnc1C(=O)Nc1ccc(S(=O)(=O)N2CCOCC2)cc1,-6.89%,–
CCCC(=O)c1cc(O)c(O)cc1O,–,4.47 µM (active)
CC(C)NC(=O)Nc1cccc(Cl)c1,1.29%,–
CCOC(=O)N1CCN(CC(=O)Nc2sc(CC)cc2C(=O)c2ccc(OC)cc2)CC1,-13.8%,–

Structure (SMILES),"activity, negative = inhibition",Potency
Cc1cc(C)nc(N2N=C(C(F)(F)F)CC2=O)n1,2.96%,–
Clc1ccccc1/C=C/c1nc(-c2ccccn2)no1,-23.2%,–
O=C(Nc1ccccc1)NC1CCCCNC1=O (stereo unspecified),1.23%,–
Cc1ccc(-c2nn[nH]n2)cc1Cl,0.848%,–
COc1cccc(C2Oc3ccccc3C3CC(c4cccs4)=NN32)c1 (stereo unspecified),4.22%,–
COc1ccc(/C=N/NC(=O)c2cnccn2)c(OC)c1OC,-4.33%,–
COc1ccccc1CC(=O)Nc1cccc(C(=O)Nc2nccs2)c1,-6.81%,–
Cc1ccccc1NC(=S)N(CCN(C)C)C(C)c1ccccn1 (stereo unspecified),–,4.86 µM (active)
CCC(=O)Nc1cccc(C(=O)OC)c1,-8.54%,–
Cc1ccc2nc(-c3ccc(N)cc3)sc2c1,0.903%,–
CCOC(=O)/C(C#N)=C/Nc1ccccc1OC(F)(F)F,-2.36%,–
CN=c1scc(-c2ccccc2F)n1/N=C/c1ccc(O)c(O)c1O,–,6.87 µM (active)
c1cnc2ccc3ncccc3c2c1,-19.2%,–
COC(=O)CC1C(=O)NCCN1C(=S)Nc1ccc(F)cc1 (stereo unspecified),0.286%,–
O=C(OCC(O)COC(=O)c1cccnc1)c1cccnc1,0.481%,–
CCOC(=O)N1CCC(NS(=O)(=O)c2ccccc2)CC1,-16.1%,–
C/C(O)=C(\C#N)P(=O)(c1ccccc1)c1ccccc1,10.4%,–
CCOc1ccc(NC(=O)Nc2cc(C(C)C)c(O)cc2C)cc1,-2.87%,–
Cc1ccc(Cl)cc1NC(=S)N(CCN(C)C)C(C)c1ccccn1 (stereo unspecified),–,5.46 µM (active)

Structure (SMILES),"activity, negative = inhibition",Potency
Cc1cc(C)n2cnnc2n1,-3.07%,–
CCOC(=O)NC1=NCC(C)S1 (stereo unspecified),-9.33%,–
Cc1oc(S(=O)(=O)N2CCCC2)cc1C(=O)Nc1ccc(F)cc1,-4.36%,–
Cn1nc(-c2ccccc2)cc1NC(=O)CCCC(=O)O,-2.32%,–
C=CCNC(=S)Nc1c(C(=O)OC)[nH]c2cc(OC)ccc12,-6.58%,–
N#Cc1cnn(-c2ccccc2)c1NC(=O)CN1CCOCC1,0.441%,–
COCCn1c(-c2ccc(Cl)cc2)nc2oc3cc(OC)ccc3c(=O)c2c1=O,-1.81%,–
COc1ccc(-c2nnsc2N2C(=O)c3ccccc3C2=O)cc1,-3.86%,–
CC(=O)Nc1ccc(OCCOc2ccc([N+](=O)[O-])cc2)cc1,0.185%,–
CC1=NNC(=O)C1Cc1ccc(F)cc1 (stereo unspecified),-5.63%,–
O=C(O)c1ccccc1C1Nc2ccccc2C(=O)N1CCCN1CCOCC1 (stereo unspecified),-13.6%,–
N[C@H](Cc1ccc(O)c(O)c1)C(=O)O,–,8.91 µM (active)
CCCOc1ccc(CSC(=N)N)cc1C(=O)OC,-9.01%,–
NNC(=O)c1ccc(Cn2cccn2)o1,-3.9%,–
CC(=O)Oc1cc2cccc(OC(C)=O)c(=O)c2c(OC(C)=O)c1OC(C)=O,–,1.12 µM (active)
CC(C)(C)N1CCC1C(N)=O (stereo unspecified),12.6%,–
Cc1onc(-c2c(F)cccc2Cl)c1C(=O)Nc1ccccc1N1CCOCC1,-11.4%,–
Cn1c(=O)c([N+](=O)[O-])c(NCC2CCCO2)c2ccccc21 (stereo unspecified),-0.834%,–
